Data as given in PubChem BioAssay AID1159580 (chemical genetic matrix, 2015).
The whole screen tested about 5,500 compounds, of which about 2,000 (36%) were called active. About 18% were inconclusive and are not listed. Rule as the data show it: active = normalized growth mostly below about 0.91 (no sharp cut-off); inconclusive = no clear call, values can overlap the other calls; inactive = mostly above about 0.92. The list shows a part of the results.

Test: chemical genetic growth profiling, strain panel (AID 1159580);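 also: tested at 20 µM; growth read once vehicle control cultures reached saturation at 30 °C; 1 = growth at the plate median or of vehicle wells; lower values mean less growth of the strain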
Details: growth OD

Measured: normalized growth

O=c1cccc2n1CC1CC2CN2CCCC[C@@H]12 (stereo not given in full)
inactive: S. cerevisiae deletion strains, locus YJR043C, strain POL32, stronger effect = lower value 0.982 | S. cerevisiae deletion strains, locus YJR066W, strain TOR1, stronger effect = lower value 0.98 | S. cerevisiae deletion strains, locus YJR075W, strain HOC1, stronger effect = lower value 0.986 | S. cerevisiae deletion strains, locus YKL009W, strain mrt4, stronger effect = lower value 0.977 | S. cerevisiae deletion strains, locus YKL068W, stronger effect = lower value 0.983 | S. cerevisiae deletion strains, locus YKL085W, strain MDH1 (second series), stronger effect = lower value 0.986 | S. cerevisiae deletion strains, locus YKL085W, strain MDH1, stronger effect = lower value 0.986 | S. cerevisiae deletion strains, locus YKL160W, strain elf1, stronger effect = lower value 0.996 | S. cerevisiae deletion strains, locus YKR001C, strain vps1, stronger effect = lower value 1 | S. cerevisiae deletion strains, locus YKR026C, strain gcn3, stronger effect = lower value 0.965 | S. cerevisiae deletion strains, locus YKR091W, strain srl3, stronger effect = lower value 0.978 | S. cerevisiae deletion strains, locus YLL001W, strain dnm1, stronger effect = lower value 0.987 | S. cerevisiae deletion strains, locus YLL026W, stronger effect = lower value 0.976 | S. cerevisiae deletion strains, locus YLL041C, strain sdh2, stronger effect = lower value 0.98 | S. cerevisiae deletion strains, locus YLR027C, strain aat2, stronger effect = lower value 0.984 | S. cerevisiae deletion strains, locus YLR039C, strain RIC1, stronger effect = lower value 1 | S. cerevisiae deletion strains, locus YLR058C, strain SHM2, stronger effect = lower value 0.978 | S. cerevisiae deletion strains, locus YLR102C, strain apc9, stronger effect = lower value 0.982 | S. cerevisiae deletion strains, locus YLR113W, strain HOG1, stronger effect = lower value 0.985 | S. cerevisiae deletion strains, locus YLR221C, strain rsa3, stronger effect = lower value 1 | S. cerevisiae deletion strains, locus YLR258W, strain gsy2, stronger effect = lower value 0.978 | S. cerevisiae deletion strains, locus YLR262C, strain YPT6 (second series), stronger effect = lower value 1.01 | S. cerevisiae deletion strains, locus YLR262C, strain YPT6, stronger effect = lower value 0.955 | S. cerevisiae deletion strains, locus YLR268W, strain sec22, stronger effect = lower value 1.03 | S. cerevisiae deletion strains, locus YLR320W, strain mms22, stronger effect = lower value 0.974 | S. cerevisiae deletion strains, locus YLR330W, strain CHS5, stronger effect = lower value 0.997 | S. cerevisiae deletion strains, locus YLR342W, strain FKS1 (second series), stronger effect = lower value 1.01 | S. cerevisiae deletion strains, locus YLR342W, strain FKS1, stronger effect = lower value 0.975 | S. cerevisiae deletion strains, locus YLR357W, strain rsc2, stronger effect = lower value 0.943 | S. cerevisiae deletion strains, locus YLR370C, strain arc18, stronger effect = lower value 0.989 | S. cerevisiae deletion strains, locus YLR371W, strain rom2, stronger effect = lower value 0.977 | S. cerevisiae deletion strains, locus YLR384C, strain iki3, stronger effect = lower value 0.976 | S. cerevisiae deletion strains, locus YLR418C, strain cdc73, stronger effect = lower value 0.957 | S. cerevisiae deletion strains, locus YML016C, strain PPZ1, stronger effect = lower value 0.991 | S. cerevisiae deletion strains, locus YML032C, strain rad52, stronger effect = lower value 0.987 | S. cerevisiae deletion strains, locus YML120C, strain ndi1, stronger effect = lower value 1.02 | S. cerevisiae deletion strains, locus YML124C, strain tub3, stronger effect = lower value 0.978 | S. cerevisiae deletion strains, locus YMR058W, strain fet3, stronger effect = lower value 0.987 | S. cerevisiae deletion strains, locus YMR078C, strain ctf18, stronger effect = lower value 0.98 | S. cerevisiae deletion strains, locus YMR125W, strain sto1, stronger effect = lower value 0.944 | S. cerevisiae deletion strains, locus YMR129W, stronger effect = lower value 0.987 | S. cerevisiae deletion strains, locus YMR205C, strain PFK2, stronger effect = lower value 0.928 | S. cerevisiae deletion strains, locus YMR223W, strain ubp8, stronger effect = lower value 0.958 | S. cerevisiae deletion strains, locus YMR231W, strain pep5, stronger effect = lower value 0.98 | S. cerevisiae deletion strains, locus YMR263W, strain SAP30, stronger effect = lower value 0.981 | S. cerevisiae deletion strains, locus YMR307W, strain GAS1, stronger effect = lower value 1.04 | S. cerevisiae deletion strains, locus YNL067W, strain RPL9B, stronger effect = lower value 0.989 | S. cerevisiae deletion strains, locus YNL071W, strain lat1, stronger effect = lower value 0.994 | S. cerevisiae deletion strains, locus YNL153C, strain GIM3, stronger effect = lower value 0.993 | S. cerevisiae deletion strains, locus YNL183C, strain NPR1, stronger effect = lower value 0.993 | S. cerevisiae deletion strains, locus YNL209W, strain ssb2, stronger effect = lower value 0.984 | S. cerevisiae deletion strains, locus YNL233W, strain BNI4, stronger effect = lower value 1 | S. cerevisiae deletion strains, locus YNL248C, strain rpa49, stronger effect = lower value 1.01 | S. cerevisiae deletion strains, locus YNL250W, strain rad50, stronger effect = lower value 0.967 | S. cerevisiae deletion strains, locus YNL271C, strain bni1, stronger effect = lower value 0.996 | S. cerevisiae deletion strains, locus YNL298W, strain CLA4, stronger effect = lower value 0.986 | S. cerevisiae deletion strains, locus YNL307C, strain MCK1, stronger effect = lower value 0.981 | S. cerevisiae deletion strains, locus YNL322C, strain KRE1 (second series), stronger effect = lower value 0.976 | S. cerevisiae deletion strains, locus YNR049C, strain mso1, stronger effect = lower value 0.974 | S. cerevisiae deletion strains, locus YNR052C, strain pop2, stronger effect = lower value 0.979 | S. cerevisiae deletion strains, locus YOL006C, strain TOP1, stronger effect = lower value 1.04 | S. cerevisiae deletion strains, locus YOL012C, strain htz1 0.724 | S. cerevisiae deletion strains, locus YOL147C, strain pex11, stronger effect = lower value 0.98 | S. cerevisiae deletion strains, locus YOR001W, strain rrp6, stronger effect = lower value 0.993 | S. cerevisiae deletion strains, locus YOR061W, strain CKA2, stronger effect = lower value 0.962 | S. cerevisiae deletion strains, locus YOR069W, strain VPS5, stronger effect = lower value 0.999 | S. cerevisiae deletion strains, locus YOR070C, strain gyp1, stronger effect = lower value 0.99 | S. cerevisiae deletion strains, locus YOR080W, strain dia2, stronger effect = lower value 0.971 | S. cerevisiae deletion strains, locus YOR083W, strain WHI5, stronger effect = lower value 1.02 | S. cerevisiae deletion strains, locus YOR106W, strain vam3, stronger effect = lower value 0.985 | S. cerevisiae deletion strains, locus YOR136W, strain idh2, stronger effect = lower value 0.973 | S. cerevisiae deletion strains, locus YOR144C, strain elg1, stronger effect = lower value 0.976 | S. cerevisiae deletion strains, locus YOR184W, strain ser1, stronger effect = lower value 0.973 | S. cerevisiae deletion strains, locus YOR231W, strain MKK1, stronger effect = lower value 1.03 | S. cerevisiae deletion strains, locus YOR265W, strain rbl2, stronger effect = lower value 0.968 | S. cerevisiae deletion strains, locus YOR270C, strain vph1, stronger effect = lower value 0.987 | S. cerevisiae deletion strains, locus YOR290C, strain snf2, stronger effect = lower value 0.951 | S. cerevisiae deletion strains, locus YOR316C, strain cot1, stronger effect = lower value 0.976 | S. cerevisiae deletion strains, locus YPL051W, strain arl3, stronger effect = lower value 1 | S. cerevisiae deletion strains, locus YPL078C, strain atp4, stronger effect = lower value 0.999 | S. cerevisiae deletion strains, locus YPL106C, strain sse1, stronger effect = lower value 0.927 | S. cerevisiae deletion strains, locus YPL240C, strain hsp82, stronger effect = lower value 0.994 | S. cerevisiae deletion strains, locus YPL241C, strain CIN2, stronger effect = lower value 0.994 | S. cerevisiae deletion strains, locus YPL256C, strain CLN2, stronger effect = lower value 1.01 | S. cerevisiae deletion strains, locus YPR119W, strain clb2, stronger effect = lower value 0.976 | S. cerevisiae deletion strains, locus YPR141C, strain kar3, stronger effect = lower value 0.97 | S. cerevisiae deletion strains, locus YPR163C, strain tif3, stronger effect = lower value 0.973 | S. cerevisiae deletion strains, locus YPR167C, strain met16, stronger effect = lower value 0.973 | S. cerevisiae deletion strains, strain wtn01, stronger effect = lower value 1.04 | S. cerevisiae strains, strain wild type, stronger effect = lower value 1
